NPSR antagonist – qHTS Assay for Antagonists of the Neuropeptide S Receptor: cAMP Signal Transduction; Q6W5P4; CHO-NPSR cells, cAMP TR-FRET, antagonist mode; 1% of 220,000 active; Potency, µM (series often up to 38.3 µM), inactives show top-dose activity change, negative = inhibition, most hits filed as inhibitors; further: potency means the concentration at half of the fitted maximal effect; on the % scale 0 is the no-effect control and ±100 the full control effect; nearly all actives have a fitted effect of over 50% in size
Target sequence (Q6W5P4 whole entry, looked up): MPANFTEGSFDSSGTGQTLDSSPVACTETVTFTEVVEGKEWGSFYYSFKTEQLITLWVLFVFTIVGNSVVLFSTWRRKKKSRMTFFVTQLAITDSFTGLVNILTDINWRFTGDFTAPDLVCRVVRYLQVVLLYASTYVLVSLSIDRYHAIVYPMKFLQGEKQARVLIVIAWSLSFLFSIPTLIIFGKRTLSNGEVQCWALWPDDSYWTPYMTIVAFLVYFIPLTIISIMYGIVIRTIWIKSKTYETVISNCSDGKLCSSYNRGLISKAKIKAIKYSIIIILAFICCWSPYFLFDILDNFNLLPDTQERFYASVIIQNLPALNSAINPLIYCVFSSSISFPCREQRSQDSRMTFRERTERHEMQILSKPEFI
TCR act – Activators of T cell receptors: qHTS campaign | primary human leukocytes, anti-CD3, IL-2 HTRF, 48 h | 330,000 tested, under 10 active | Potency, µM (titrated, usually from 9.22 µM), for inactives: top-dose activation of IL-2 secretion, hits mostly activators | AID 504894, 2011; further: % of control where 0% means no effect
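Activity was scored as IL-2 release from primary human leukocytes given only a TCR signal (a-CD3 beads) plus compound for 48 hr. Detection used a two-antibody HTRF format read at 665nm.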
RXFP1 antag – qHTS Assay for Antagonists of the Relaxin Receptor RXFP1; AID 1259400, 2018; HEK293-RXFP1, relaxin-stimulated cAMP HTRF, 30 min; stronger effect = lower value; Relaxin receptor 1 (Homo sapiens), Q9HBX9; activity change, negative = inhibition, % at 57.5 µM; 0.59% of 350,000 active;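 active means activity change of -60% or lower, but not beyond a set lower limit; inconclusive means change between -60% and -40%, or beyond the set limit; inactive means change above -40%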; further: on the % scale 0 is the no-effect control and ±100 the full control effect
TSHR antag – Antagonists of the Thyroid Stimulating Hormone Receptor: HTS campaign. Thyrotropin receptor (Homo sapiens), P16473. 0.2% of 330,000 active. AID 504810, 2011. activity change, negative = inhibition, % at 11.5 µM. TSHR-expressing cells, TSH-stimulated cAMP HTRF, 2 h; stronger effect = lower value;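 active means activity change below a set negative limit, meaning inhibition stronger than a set level, cut at about -70% in these data; inconclusive means activity change between two set negative limits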; further: on the % scale 0 is the no-effect control and ±100 the full control effect
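Cell-based HTRF cAMP assay; TSHR cells + compound, TSH EC80 (4nM final), 2 h, 37 deg C. Lysis with anti-cAMP cryptate and cAMP-d2, 30 min RT, read 665/620 nm.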
PTHR1 agonist – qHTS for PTHR1 Agonists: Primary Screen | HEK293 GP2 PTHR1 cells, GloSensor cAMP luminescence, 1 h | Potency, µM (titrated, usually from 115 µM), for inactives: top-dose activation, most hits filed as activators | 0.075% of 410,000 active; further: potency means the concentration at half of the fitted maximal effect; nearly all actives have a fitted effect of over 55% in size
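HEK-293-derived GP2 cells expressing PTHR1 and a GloSensor cAMP reporter, 3,000/well, plated overnight, given luciferin plus IBMX (each 0.5 mM as added) for 1 h at 37 °C, then compound for 1 h at 37 °C. Luminescence was read after 15 min at room temperature.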
RXFP1 agonist – qHTS Assay for Agonists of the Relaxin Receptor RXFP1. Relaxin receptor 1 (Homo sapiens), Q9HBX9. HEK293T-RXFP1 cAMP TR-FRET, 30 min; response scale: percent of porcine relaxin response, buffer zero. Potency, µM (highest dose often 57.5 µM), inactives show top-dose activation, actives largely listed as activators. 0.3% of 370,000 active. AID 2676, 2010; further: potency means the concentration at half of the fitted maximal effect; on the % scale 0 is the no-effect control and ±100 the full control effect; nearly all actives have a fitted effect of over 60% in size
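HEK293T cells stably expressing RXFP1 were pretreated with the PDE4 inhibitor Ro 20174, exposed to compounds for 30 min at 37C, lysed, and cAMP was read by TR-FRET. Data normalized to buffer (basal) and 29 nM porcine relaxin (100%).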
* hit, by the source's call; i = inactive; ? = inconclusive; / = not tested or not shown; [ ] = another dose, or the depositor's remark. Many of the other results were omitted from the sample, so hits are more common in it than they were. Unless noted, the call rests on the fitted dose curve; in most records, active means well fitted curve in the direction sought with a large enough effect; inconclusive means small, poorly fitted or top-dose-only effect, or another doubt; inactive means no such curve, though single readings can be large; an effect the other way counts as inactive or inconclusive.

SMILES | NPSR antagonist | TCR act | RXFP1 antag | TSHR antag | PTHR1 agonist | RXFP1 agonist
COc1ccc(C(C(=O)NC(C)(C)C)N(CCc2ccccc2)C(=O)CCC(=O)Nc2cc(C)on2)cc1 (centres undefined) | / | -1% | -13 | -106* | -15% | 1%
Cc1ccc(C)c(NC(=O)NCCN2CCCCC2)c1 | / | -5% | -77* | 27 | -5% | 1%
CCc1ccc(C2N=C(N)Nc3nc4ccccc4n32)cc1 (centres undefined) | / | / | / | / | 20% | 0%
CCOc1ccc(NC(=O)CCc2nc3cccnc3n2-c2ccccc2)cc1 | / | / | -13 | / | -48% | 2%
O=C(Nc1cccc(Cl)c1)c1cc(N=Nc2ccc([N+](=O)[O-])cc2Cl)ccc1O | ? | 8% | -7 | -98* | -45% | -1%
COc1ccccc1C1CCCN1Cc1nc(-c2ccc(C)s2)oc1C (centres undefined) | 13% | -5% | -65* | -10 | -13% | 0%
CCOc1ccc(N2CC(c3nc4ccccc4n3CCCOc3ccccc3OC)CC2=O)cc1 (centres undefined) | / | / | -11 | / | -44% | 0%
Cc1cccc(C)c1OCC(=O)N(Cc1ccco1)Cc1ccco1 | / | / | -34 | / | -1% | 0%
Cc1ccccc1Cn1c(CN2CCC(C(=O)NCCN(C)C)CC2)cc2ccccc21 | / | / | -8 | / | -1% | 2%
CCSc1nc(=S)cc(C)[nH]1 | -16% | 1% | -75* | -4 | i | 2%
O=C(Nc1nc(-c2ccccc2)cs1)c1ccccc1NS(=O)(=O)c1ccc(F)cc1 | ? | 0%[46.1 µM] | -9 | -85* | -30% | 0%
Cc1ccc2nc(N(CCCN(C)C)C(=O)c3ccc(S(=O)(=O)N4CCc5ccccc5C4)cc3)sc2c1 | / | / | -65* | -14 | i | 0%
CCC1(c2ccc(F)cc2)NC(=O)N(CC(=O)NCC(=O)Nc2cccc(C)c2C)C1=O (centres undefined) | / | -2% | -79* | 8 | i | -1%
CC(C)/C(C=O)=C(/NC1CCCCC1)c1ccccc1 | / | -51% | -63* | / | -19% | /
CC(C)(C)c1cc2nc3c(c(=O)n2[nH]1)CN(Cc1ccccc1)C3=O | 15% | 0% | 1 | -79* | -3% | -1%
Cc1nc2cccnc2n1-c1cccc(C(=O)N2CCN(c3cccc(Cl)c3)CC2)c1 | / | / | -64* | / | -32% | 19%
O=C(O)/C=C\C(=O)Nc1ccccc1C#Cc1ccc(Br)cc1 | 13µM* | / | -1 | -10 | ? | 3%
C[C@@H]1CN(CCCn2c3ccccc3c3ccccc32)C[C@H](C)N1 | -11% | / | -97* | 8 | / | 3%
O=C1CNc2ccc(C(=O)N3CCN(c4ccccn4)CC3)cc2N1 | / | -9% | 10 | 1 | i | 1%
Cc1cccc(CCNC(=O)c2nc(-c3ccc(Cl)cc3)n3c2CCCCC3)c1 | / | / | -29 | / | i | 0%
CCCN1C(=O)/C(=C/c2ccncc2)SC1=S | 3% | -4%[46.1 µM] | 1 | 20 | -8% | 0%
COc1ccc(Cl)cc1NC(=O)CSc1nc2c(oc3ccccc32)c(=O)n1Cc1ccco1 | / | / | / | / | i | -1%
CCN1CCN(Cc2c(O)ccc3c2O/C(=C\c2ccccc2)C3=O)CC1 | ? | -4% | 2 | 4 | i | 13%
COc1ccc(Nc2c([N+](=O)[O-])ccc3c2=NC2(CCCCC2)N=3)cc1 | 10µM* | 1% | -33 | 7 | -44% | 0%
CCn1nc([N+](=O)[O-])c(C(C#N)c2nc3ccccc3n2C)c(Cl)c1=O (centres undefined) | -11% | -3%[46.1 µM] | -5 | -12 | -30% | 0%
SMILES | NPSR antagonist | TCR act | RXFP1 antag | TSHR antag | PTHR1 agonist | RXFP1 agonist
CCOC(=O)COc1ccc(/C=C/[N+](=O)[O-])c(OCC(=O)OCC)c1 | ? | 0% | -69* | -10 | -35%[57.5 µM] | 3%
Oc1ccc2ccccc2c1CN1CCCC1 | 8% | -5% | -23 | 3 | i | 1%
Cc1cccc(-c2noc(CN(C)C(=O)c3ccoc3C)n2)c1 | / | 1% | 9 | -12 | -26% | 0%
Cc1ccc(N=N/C(=C\O)C(=O)c2ccncc2)cc1 | 10µM* | 1% | -25 | 10 | -26% | 0%
CC(C)(C)C(=O)N1CCN(c2ccc(NC(=O)c3ccco3)cc2)CC1 | / | 1% | -83* | -7 | i | 1%
O=C(CSc1ccccn1)Nc1ccccc1F | 3% | -7% | / | 1 | -24% | 5%
O=C(CSc1nnc(-c2ccco2)c(-c2ccco2)n1)c1ccccc1 | 5% | 8% | -97* | 14 | -9% | 27%
COc1ccc(Br)cc1CNC(=O)c1ccc2c(c1)nc1n2CCCCC1 | / | / | ? | / | i | 3%
COc1cccc(N2CCN(C(=O)CCCCCn3c(=S)[nH]c4cc5c(cc4c3=O)OCO5)CC2)c1 | / | -1% | ? | -6 | -18% | ?
COc1ccc(CCNC(=O)CSc2ccccc2)cc1OC | 18% | 0%[46.1 µM] | 4 | 0 | -15% | 2%
CCCn1nc([N+](=O)[O-])c(C(C#N)c2nc3ccccc3s2)c(Cl)c1=O (centres undefined) | 10µM* | 1% | -33 | -76* | -34%[57.5 µM] | -3%
COc1ccc(N2CC(NC(=O)CCc3ccccc3)CC2=O)cc1OC (centres undefined) | / | / | / | / | -38% | 3%
CN(C)c1ccc(N/C=C/C(=O)c2ccccc2)cc1 | ? | 2% | -110* | -14 | -64%[57.5 µM] | -3%
CC1CCN(S(=O)(=O)c2ccc(C(=O)Nc3sccc3C(N)=O)cc2)CC1 | 6.3µM* | 2% | / | 1 | -46% | 3%
CCOc1ccccc1CNC(=O)Cn1c(-c2ccccc2)cc(C(C)=O)c1C | / | / | 5 | / | -7% | 3%
Cc1cc(C)c(NC(=O)CSc2nc3ncc(Br)cc3[nH]2)c(Cl)c1 | / | -1% | 9 | 2 | -46% | ?
O=C(NN1C(=O)c2ccccc2NC1c1ccc([N+](=O)[O-])o1)c1ccc([N+](=O)[O-])cc1 (centres undefined) | -32% | -5% | 23 | 3 | i | 2.8µM*
